Rows were chosen to be rich in hits. Some 17% of all compounds tested hit in one or more screens of this group.
DT40 TDP1 CPT: DT40-hTDP1 cell growth loss with CPT; chicken DT40 Tdp1-/-;hTDP1 cells + 20 nM CPT, ATP luminescence, 48 h; Potency, µM (top dose mostly 46.2 µM), for the others: at the highest dose activity change, negative = growth inhibition, hits mostly inhibitors; 420,000 compounds, 12% hits; note: % is set by controls: 0 for no effect and ±100 for the full control effect; nearly all actives have a fitted effect of over 55% in size
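Chicken DT40 Tdp1-/- cells complemented with human TDP1, 400 cells/well, exposed to compounds plus 20 nM camptothecin for at least 48 h at 37 C; viability read as ATP content by CellTiter-Glo luminescence.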
HepG2 tox: counter-screen for TGF-b inhibitors: cytotoxicity in HepG2 cells; HepG2 CAGA-GFP viability, ATP luminescence, 18 h; Potency, µM (titrated, usually from 46.1 µM), without a hit: top-dose activity change, negative = cytotoxicity, hits mostly cytotoxic; 410,000 compounds, 0.76% hits
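HepG2 CAGA-GFP cells (1000/well, DMEM with 1% FBS) received compound, then TGF-beta at 500 pg/mL final, and were incubated 18 hours at 37 degrees C. Viability was read by CellTiter-Glo luminescence. Media-only wells were set as complete cell-killing and DMSO as no toxicity.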
TDP1 cell noCPT: qHTS for Inhibitors of human tyrosyl-DNA phosphodiesterase 1 (TDP1): qHTS in cells in absence of CPT | DT40 Tdp1-/- hTDP1 cells, no CPT, ATP luminescence, 48 h | Potency, µM (top dose mostly 46.2 µM), for the others: top-dose activity change, negative = growth inhibition, most hits filed as inhibitors | 420,000 compounds, 15% hits; note: % is set by controls: 0 for no effect and ±100 for the full control effect; nearly all actives have a fitted effect of over 55% in size
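No-CPT arm: Tdp1-/-;hTDP1 DT40 cells (400/well) plus compounds, incubated ≥48 hr at 37 °C. Readout CellTiter-Glo luminescence.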
S2 tox: viability counter-screen for ATXN expression inhibitors. S2 cells (HEK-293 line with an ATXN2-luciferase reporter) viability, CellTiter-Fluor protease fluorescence, 24 h. Potency, µM (titrated, usually from 56.7 µM), most hits filed as cytotoxic. 400,000 compounds, 0.49% hits. AID 651635; note: nearly all actives have a fitted effect of over 40% in size
ATXN2 expr inh: inhibitors of ATXN2 expression | HEK-293 ATXN2-luciferase reporter, luminescence, 24 h | Potency, µM (series often up to 57 µM), for the others: at the top dose activity change, negative = inhibition, most hits filed as inhibitors | 360,000 compounds, 0.72% hits | AID 1745845; note: % is set by controls: 0 for no effect and ±100 for the full control effect; nearly all actives have a fitted effect of over 55% in size
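qHTS (up to 57 uM final) was run with 24 h compound exposure of reporter cells at 37 °C. Each well was multiplexed: SteadyGlo luminescence measured ATXN2-luciferase expression after a fluorogenic Gly-Phe-AFC viability readout (25 uM final).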
TGFb SMAD3 inh: blocks TGF-b signaling; HepG2 CAGA-GFP TGF-b/SMAD3 reporter, GFP fluorescence, 18 h; TGF-beta stimulated, 500 pg/mL final; Potency, µM (doses to about 46.1 µM), without a hit: at the highest dose activity, negative = inhibition, most hits filed as inhibitors; 410,000 compounds, 1.2% hits; note: % is set by controls: 0 for no effect and ±100 for the full control effect; nearly all actives have a fitted effect of over 65% in size
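Inhibition of TGF-beta-driven CAGA-GFP reporter expression in HEPG2 cells is measured by cellular GFP fluorescence after 18 h stimulation with 500 pg/mL recombinant TGF-beta in 1% FBS medium at 37 degrees C.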
* = called active by the depositor; i = inactive; ? = inconclusive; nt = no result shown; [ ] = dose if it differs, or a comment. Calls come from the whole dose curve; as a rule, active = well fitted curve in the direction sought with a large enough effect; inconclusive = small, poorly fitted or top-dose-only effect, or another doubt; inactive = no such curve, though single readings can be large; an effect the other way counts as inactive or inconclusive. Potency is the fitted concentration of half-maximal effect.

SMILES	DT40 TDP1 CPT	HepG2 tox	TDP1 cell noCPT	S2 tox	ATXN2 expr inh	TGFb SMAD3 inh
Cc1ccccc1Nc1c(-c2cccnc2)nc2ccccn12	21µM*	-19%	?	i	-12%	3%
CC(=O)c1cccc(-c2csc(N3CCC(C(N)=O)CC3)n2)c1	nt	-9%	nt	i	6%	2%
Cc1ccc(S(=O)(=O)n2ccc3c2CCCC3=O)cc1	?	0%	21µM*	i	24%	3%
COc1cccc(N(C(=O)c2snc(C(N)=O)c2N)C(C(=O)NCC2CCCO2)c2ccc3ncccc3c2)c1 (stereo not given)	7%	8%	-19%	i	3%	7%
CCCCCCNC(=O)CCCCCNS(=O)(=O)c1ccc(Br)cc1	-23%	-28%	?	i	-19%	-13%
COc1cc2c(NC3CCN(C)CC3)nc(N3CCCN(C)CC3)nc2cc1OCCN(C)C	11µM*	nt	11µM*	nt	nt	nt
Cn1nc(C(=O)NCc2cccs2)c2ccccc2c1=O	-7%	-6%	-26%	i	nt	7%
CCOC(=O)c1c(NC(=O)c2nn(CC)cc2Br)sc2c1CCCCC2	18µM*	-28%	?	i	12%	1%
Cc1cccc(N2CCN(C(=O)c3nn(C)c4c3CS(=O)(=O)c3ccccc3-4)CC2)c1C	13µM*	-1%	16µM*	?	?	2%
CCc1ccc(NS(=O)(=O)c2ccc(-c3cc(C)no3)cc2)cc1	13µM*	11µM*	13µM*	nt	nt	?
CCOc1ccc(-n2c(-c3ccc(Cl)cc3)c[n+]3c2SCC3)cc1	1.8µM*	-28%	2.1µM*	i	?	0%
CC1CC(C)CN(S(=O)(=O)c2ccc3c(c2)CC(=O)N3)C1 (stereo not given)	0%	2%	6%	i	nt	0%
O=C(CSc1nnc(-c2ccncc2)n1CC1CCCO1)Nc1ccccc1Cl (stereo not given)	-7%	-4%	-5%	i	-11%	0%
S=c1nc(Cc2ccc(Cl)cc2)[nH]c2ccccc12	-29%	-18%	?	i	-12%	-16%
CCc1cccc(C)c1NC(=O)CN(C)S(=O)(=O)c1cccc2nsnc12	?	-16%	-27%	i	-8%	?
Cc1ccc(-n2ncc3c(SCc4ccccn4)ncnc32)c(C)c1	?	-18%	16µM*	i	1%	3%
Cn1c(Cc2ccccc2)n[nH]c1=S	3%	0%	13%	i	0%	-24%
CCn1cc([N+](=O)[O-])c(C(=O)N2N=C(c3ccc4ccccc4c3)CC2c2cc(Br)ccc2O)n1 (stereo not given)	?	-56%	6.5µM*	i	?	20µM*
Cc1cccc(C)c1NC(=O)c1c(-c2ccccc2)noc1C	-26%	7%	-8%	i	-15%	1%
CC(=O)N1CCN(c2ccccc2NC(=O)COc2cc(C)ccc2C(C)C)CC1	?	-7%	?	i	-9%	10%
Cn1nc(C(=O)NC2CCCCC2)c2c1-c1ccccc1SC2	26µM*	-2%	?	i	-16%	-3%
Cn1cccc1C(C#N)c1cccc(F)c1C#N (stereo not given)	?	-11%	18µM*	i	-19%	-3%
O=C(NNc1ncnc2c1cnn2-c1ccccc1)c1cccc(Cl)c1	?	9%	?	i	6%	0%
COc1ccc(C(CC(=O)Nc2ccc(F)cc2)c2ccccc2)cc1 (stereo not given)	?	-6%	?	i	14%	?
Cc1c(C)c2ccc(OCC(=O)Nc3ccc(S(N)(=O)=O)cc3)c(C)c2oc1=O	0%	0%	24%	i	-4%	0%
SMILES	DT40 TDP1 CPT	HepG2 tox	TDP1 cell noCPT	S2 tox	ATXN2 expr inh	TGFb SMAD3 inh
Cn1c(SCC(=O)N2CCCc3ccccc32)nc2cccnc21	?	-12%	?	i	-10%	-1%
Cn1c2c(c(=O)n(C)c1=O)C(c1ccccc1C(F)(F)F)CC(=O)N2 (stereo not given)	?	6%	?	i	-22%	?
OC(c1ccc(F)c(F)c1)c1nc(-c2ccncc2)cs1 (stereo not given)	8.2µM*	-77%	8.2µM*	i	3%	-6%
CCN(CC)Cc1c(O)ccc2c([N+](=O)[O-])c(C)n(-c3ccc(OC)cc3)c12	7.3µM*	0%	16µM*	i	-23%	-6%
CNC(=O)c1nc(C)c(C2(C)CC(c3cccc([N+](=O)[O-])c3)=NO2)s1 (stereo not given)	-12%	-1%	-14%	i	1%	?
O=S(=O)(Nc1cccc2cccnc12)c1ccc(S(=O)(=O)N2CCCC2)cc1	16µM*	-28%	13µM*	i	?	?
Cc1ccc(NC(=O)/C=C/c2ccco2)cc1S(=O)(=O)N1CCCCCC1	21µM*	-29%	9.2µM*	?	-21%	?
O=C(NCCN1CCOCC1)/C(=C/c1ccco1)NC(=O)c1ccccc1	-4%	0%	-1%	i	-2%	0%
CC(C)c1ccc(NC(=O)c2ccc(F)c(S(=O)(=O)N3CCc4ccccc43)c2)cc1	5.2µM*	-15%	7.3µM*	nt	nt	-25%
Cc1cc(NC(=O)c2ccc(Br)o2)ccc1NC(=O)c1ccco1	15µM*	10µM*	16µM*	i	8%	15%
CC1(C)Cc2c(sc3ncnc(NNC(=S)NCc4ccccc4)c23)CO1	?	-15%	23µM*	?	nt	?
CCc1nc(CNC(=O)C2CCC(=O)N(Cc3ccccc3F)C2)no1 (stereo not given)	17%	1%	22%	i	7%	-4%

From PubChem
